# Source: PubChem (National Center for Advancing Translational Sciences (NCATS))
# FBPA coupling cs = inhibits coupling enzyme system, counter-screen for aldolase hits; AID 2472; 290,000 tested, 0.67% active; coupling enzyme system counterscreen, AmpLite Red fluorescence; activity change, negative = inhibition, % at 58.2 µM, hits read low; in the data active = activity change below about -30%
#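 Final compound at 57.5 uM, incubated 10 min at RT with coupling enzyme reagent (glyceraldehyde-3-phosphate), then 20 min with substrate and AmpLite Red detection. Fluorescence read at 525/598 nm; tests interference with the coupling assay, not aldolase inhibition.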
# Tau FP inhib = inhibitors of human tau fibril formation; P10636; K18 P301L tau heparin fibrillization, Alexa594 FP, 6 h; Potency, µM (highest dose often 57.7 µM), inactives show top-dose activity, negative = inhibition, hits mostly inhibitors; 280,000 tested, 0.39% active; also: potency is read from the fitted curve at half-maximal effect; nearly all actives have a fitted effect of over 55% in size
# Target sequence (P10636 561-689 P618L limits assumed): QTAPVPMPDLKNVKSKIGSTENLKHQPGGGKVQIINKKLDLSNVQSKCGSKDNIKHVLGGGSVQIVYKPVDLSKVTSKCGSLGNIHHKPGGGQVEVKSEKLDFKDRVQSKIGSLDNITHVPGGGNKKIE
#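 Compound effects on tau fibrillization are measured by Alexa 594 fluorescence polarization (ex 555, em 632 nm). K18 P301L tau is used at 15 uM with 0.24 uM labeled tracer, and 20 uM heparin induces aggregation over 6 hr at 37 C.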
# Tau ThT inhib = tau fibrillization inhibition (ThT binding) | Potency, µM (top dose mostly 57.4 µM), for inactives: top-dose activity, negative = inhibition, actives largely listed as inhibitors | recombinant tau K18 P301L, heparin-induced fibrillization, ThT fluorescence | 270,000 tested, 2.1% active | AID 1460; also: potency is read from the fitted curve at half-maximal effect; nearly all actives have a fitted effect of over 55% in size
#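 ThT emission at 510 nm, taken 1 hr after adding 30 uM dye, quantifies aggregates formed when 20 uM heparin acts on human tau K18 P301L for 6 hr at 37 C.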
# Tau fluor cs = counter-screen for tau fibril formation inhibitors | Potency, µM (doses to about 57.7 µM), inactives show at the top dose activity change, negative = decrease | 280,000 tested, 0.93% active | tau K18 P301L Alexa594 fluorescence, heparin fibrillization; also: potency is read from the fitted curve at half-maximal effect; nearly all actives have a fitted effect of over 55% in size
#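 Human tau K18 P301L (15 uM unlabeled, 0.24 uM Alexa 594-labeled) in 100 mM sodium acetate pH 7 with 20 uM heparin, 6 hr at 37 C. ThT 30 uM added, 1 hr ambient; Alexa 594 FP and total fluorescence read at 555/632 nm.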
# Sfp inh = inhibitors of Bacillus subtilis Sfp phosphopantetheinyl transferase; Q9F4F7; Potency, µM, for inactives: largest response in the series, negative = inhibition, actives largely listed as inhibitors; 310,000 tested, 3.5% active; Biochemical Sfp PPTase activity, qHTS; AID 1490;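 also: the enzyme is Sfp with the accession as filed and its product quenches rhodamine fluorescence; potency is read from the fitted curve at half-maximal effect; 0% = enzyme reaction without inhibitor and -100% = no enzyme wells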
#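 Buffer: 50 mM Hepes-Na pH 7.6, 10 mM MgCl2, 0.01% Nonidet P-40, 0.01% BSA. Enzyme 15 nM, pre-exposed to compound 15 min; substrates then added and fluorescence change tracked over 30 min.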
# * hit, by the source's call; ? = inconclusive; nt = not tested or not shown; ! = not active in a repeat; [ ] = dose if it differs, or a comment. This is a sample that favours compounds with a hit; in the whole collection about 5.2% have one here. Unless noted, calls follow the shape of the dose curve; as a rule, active = well fitted curve in the direction sought with a large enough effect; inconclusive = small, poorly fitted or top-dose-only effect, or another doubt; inactive = no such curve, though single readings can be large; an effect the other way counts as inactive or inconclusive. Unless noted, % is scaled to controls: 0 for no effect and ±100 for the full control effect.
SMILES,FBPA coupling cs,Tau FP inhib,Tau ThT inhib,Tau fluor cs,Sfp inh
CCOc1ccc(NC(c2ccccn2)c2oc(CO)cc(=O)c2O)cc1 (stereo not drawn),-19,-9%,?,-11%,3.2µM*
Cc1cc(N2CCN(C)CC2)nc2ccc(NC(=O)c3ccc(Br)o3)cc12,-3,9%,?,?,-6%
Cc1ccc(NC(=O)CN2CCSc3ccc(S(=O)(=O)N4CCCC4)cc32)cc1,nt,13%,6%,?,nt
O=C(CC(NC(=O)C(F)(F)F)c1ccccc1)Nc1nnc(CCc2ccccc2)s1 (stereo not drawn),5,-1%,-4%,-4%,18µM*
Cc1ccc(-c2nc3ccccc3o2)cc1NC(=O)c1cccc2c(Cl)cccc12,nt,-7%,-5%,-9%,nt
COc1cccc(-n2c(SCC(=O)Nc3cc(C)on3)nc3c([nH]c4ccccc43)c2=O)c1,0,1%,8%,2%,25µM*
COc1ccc(-c2[nH]nc3c2C(c2ccoc2)C(C#N)=C(N)O3)cc1 (stereo not drawn),0,0%,?,-20%,22%
Oc1ccccc1OCc1nc2ccccc2s1,-6,-1%,?,-17%,?
Cc1conc1NC(c1cccs1)c1ccc2cccnc2c1O (stereo not drawn),-6,2%,?,-25%,50µM*
Cc1cnc(CNc2ncnc3ccc(-c4cccc(NS(C)(=O)=O)c4)cc23)cn1,-1,nt,nt,nt,-1%
Clc1cccc(-c2nc3ccccn3c2Nc2ccc3c(c2)OCCO3)c1,nt,?,?,7.9µM*[quencher],nt
CN(C)NC(=S)Nc1ccc(S(=O)(=O)N2CCCCC2)cc1,0,-6%,-5%,-9%,17%
O=C(CCCn1c(=O)c2ccccc2n(Cc2cccc(F)c2)c1=O)NCc1ccccc1Cl,nt,-7%,3%,-6%,nt
CC[C@H](C)[C@H](NC(=O)[C@H](CC(=O)O)NC(=O)[C@H](CC(C)C)NC(=O)[C@H](Cc1cnc[nH]1)NC(=O)[C@H](C)NC(=O)[C@H](Cc1ccccc1)NC(=O)[C@H](Cc1ccc(O)cc1)NC(=O)[C@@H](NC(=O)[C@H](C)NC(=O)[C@H](CCC(=O)O)NC(=O)[C@H](CCCCN)NC(=O)[C@H](CC(=O)O)NC(=O)[C@H](CCSC)NC(=O)[C@H](CC(C)C)NC(C)=O)C(C)C)C(=O)N[C@H](C(=O)N[C@@H](Cc1c[nH]c2ccccc12)C(=O)O)[C@@H](C)CC,3,nt,nt,nt,1%
CC(C)C[C@H](NC(=O)CNC(=O)[C@H](CCC(N)=O)NC(=O)[C@H](CC(C)C)NC(=O)[C@H](CC(C)C)NC(=O)[C@H](CCCNC(=N)N)NC(=O)[C@H](CCC(N)=O)NC(=O)[C@H](CC(C)C)NC(=O)[C@H](CCCNC(=N)N)NC(=O)[C@H](C)NC(=O)CNC(=O)[C@H](CCC(=O)O)NC(=O)[C@H](CCCNC(=N)N)NC(=O)[C@H](CC(C)C)NC(=O)[C@H](CCCNC(=N)N)NC(=O)[C@H](CO)NC(=O)[C@H](CC(C)C)NC(=O)[C@H](CCC(=O)O)NC(=O)[C@H](CO)NC(=O)[C@@H](NC(=O)[C@H](Cc1ccccc1)NC(=O)[C@@H](NC(=O)CNC(=O)[C@H](CC(=O)O)NC(=O)[C@H](CO)NC(=O)[C@@H](N)Cc1cnc[nH]1)[C@@H](C)O)[C@@H](C)O)C(=O)N[C@H](C(N)=O)C(C)C,-2,nt,nt,nt,1%
Cc1ccc(C)c(CNC(=O)CN2C(=O)CSc3ccc(S(=O)(=O)N(C)C)cc32)c1,nt,-2%,-2%,-8%,nt
O=[N+]([O-])c1cccn2cc(-c3ccc(Br)cc3)nc12,4,10%,5µM*,-14%,-4%
C#CCn1c(=O)c2c(nc(/C=C/c3cccc(OC)c3)n2C)n(CCCOP(=O)(O)O)c1=O,2,nt,nt,nt,16%
CN(C)S(=O)(=O)c1ccc(Cl)c(NC(=O)COC(=O)c2ccc(O)cc2)c1,0,7%,-5%,-11%,0%
O=[N+]([O-])c1ccc(C2Oc3ccccc3C3CC(c4ccccc4)=NN32)s1 (stereo not drawn),-11,?,14µM*,14µM*[quencher],-15%
CCCN1C(=O)C(Cc2nc3ccccc3c(=O)n2CC)c2cc(Br)ccc21 (stereo not drawn),nt,7%,?,-12%,nt
O=C(Nc1ccccc1)Nc1cc(Cl)cc(Cl)c1,1,11µM*,?,?,-14%
COC(=O)c1ccccc1NC(=O)c1sc(N)nc1C,3,5%,-15%,-5%,-2%
Cc1cc(C)n(-c2ncc3c(n2)N(CCO)CCOC3=O)n1,1,-2%,-8%,-6%,-16%
CC(=O)c1c(C)[nH]c(C(=O)Nc2ccc(C)c(S(=O)(=O)Nc3ccc(C)cc3C)c2)c1C,-6,?,-12%,22µM*[quencher],15%
SMILES,FBPA coupling cs,Tau FP inhib,Tau ThT inhib,Tau fluor cs,Sfp inh
O=C(O)c1cccnc1C(=O)O,-63*,?,-15%,-19%,89µM*!
CCOC(=O)c1nc(N)c(=O)n(-c2ccc(C)cc2)n1,0,0%,12%,-4%,21%
CCc1noc(-c2ccc(NC(C)c3ccccc3)c([N+](=O)[O-])c2)n1 (stereo not drawn),nt,-8%,8%,-1%,nt
COC(=O)c1ccc(NC(=O)c2c(Br)cnn2C)cc1,-3,nt,nt,nt,35µM*
Cc1cccc(C2C=C(c3ccc(C)c(C)c3)Nc3nnnn32)c1 (stereo not drawn),nt,-7%,-8%,-9%,nt
O=C(Nc1cnn(Cc2c(Cl)cccc2Cl)c1)c1ccc([N+](=O)[O-])cc1,-3,?,-20%,25µM*[quencher],-6%
CN(C)c1ccc(CNC(=O)C2CCN(S(=O)(=O)c3cn(C)cn3)CC2)cc1,nt,10%,2%,1%,nt
Cc1ccc2[nH]c(=O)c(C(c3nnnn3CC3CCCO3)N3CCOCC3)cc2c1 (stereo not drawn),2,0%,-2%,2%,-9%
COc1cc(NC(=O)c2cccc(Cl)c2Cl)ccc1NC(=O)c1cc2ccccc2o1,nt,?,?,-27%,nt
COc1cccc(CNS(=O)(=O)c2cc3[nH]c(=O)c(=O)[nH]c3cc2C)c1,nt,-4%,-14%,-10%,nt
CCN(C(=O)c1cn(-c2cccc(OC)c2)c(=O)c2ccccc12)c1ccccc1C,nt,-1%,1%,2%,nt
Cc1cc(N2CCCC2)ccc1/C=C1\NC(=S)N(C)C1=O,-18,5%,?,?,-15%
O=C(Nc1ccccc1)Nc1ccc(Oc2cccnc2)nc1,-2,3%,8%,-7%,0%
N#Cc1c(SCC(=O)Nc2cccc(C(F)(F)F)c2)sc2c(O)cc(=O)[nH]c12,0,nt,nt,nt,40µM*
CCOc1ccc(-c2cc3c(=O)n(CC(=O)Nc4c(C)cccc4C)ccn3n2)cc1,nt,-8%,-12%,-5%,nt
CCOc1ccccc1C(=O)N/N=C/c1cccc2cccnc12,-8,-7%,?,-14%,89µM*
NS(=O)(=O)c1ccc(NC(=S)NC(=O)/C=C/c2ccco2)cc1,0,-6%,?,-27%,20µM*
COc1ccc(-c2cn3ccccc3n2)cc1OC,-23,10%,-18%,-5%,89µM*
CCCCn1c(-c2nn(C)c(C)c2Cl)n[nH]c1=S,2,0%,-10%,0%,8%
COCCN=C1Sc2nc3c(C)cccc3cc2CN1Cc1ccco1,-2,-8%,?,-11%,20µM*
COc1ccc(CNc2cc(-c3cccc(NS(C)(=O)=O)c3)ncn2)c(OC)c1,0,nt,nt,nt,-3%
CC[n+]1c(/C=C/N(C)c2ccccc2)n(-c2ccccc2)c2ccc(-c3nc4ccccc4s3)cc21,5,nt,nt,nt,45µM*
CCC(=O)Nc1ccc(C(=O)CSc2nnc(-c3ccc(O)cc3)n2CC2CCCO2)cc1 (stereo not drawn),-1,-14%,-12%,-19%,79µM*
Cc1ccc(Cl)cc1NC(=O)Cn1c(=O)c(CNc2ccccc2)cc2cc3c(cc21)OCCO3,nt,-2%,?,?,nt
CCOC(=O)COc1ccc2ccccc2c1/C=C/[N+](=O)[O-],-13,0%,?,5%,20µM*
COc1ccc(C(=O)/C=C/c2ccc(C)cc2)c(OC(=O)c2ccc([N+](=O)[O-])cc2)c1,-2,9%,3.5µM*,?,-1%
O=C1OCc2cccc([N+](=O)[O-])c21,-2,5%,17%,8%,2%
